Source: the supplement of paper PMC13380429

Tested on: Vero E6 infected with SARS-CoV-2
Assay: inhibition of SARS-CoV-2 cytopathic effect; higher = more antiviral protection, active = above 15
Conditions: 48 h

Measured: inhibition of SARS-CoV-2 cytopathic effect

CCCCCCCCCCOc1cc2c(O)c(C(=O)OCC)cnc2cc1OCC [decoquinate]
inactive: 1 nM -0.9% | 8.33 nM -0.75% | 100 nM -1.59% | 833.33 nM -0.59% | 10000 nM 2.03%

Oc1cccc2cccnc12 [oxyquinoline]
inactive: 1 nM -1.21% | 8.33 nM -0.58% | 100 nM 0.04% | 833.33 nM 2.84% | 10000 nM -0.31%

Oc1cc2c(cc1O)CN(C(=S)NCCc1ccc(Cl)cc1)CCC2 [capsazepine]
inactive: 1 nM -5.03% | 8.33 nM -2.95% | 100 nM -0.11% | 833.33 nM -0.65% | 10000 nM 3.42%

O=[N+]([O-])c1ccc2c(c1)S(=O)(=O)C=C2 [stattic]
inactive: 1 nM -2.62% | 8.33 nM -2.1% | 100 nM -5.02% | 833.33 nM 5.41% | 10000 nM -2.07%

N#CCNC(=O)c1ccc(-c2ccnc(Nc3ccc(N4CCOCC4)cc3)n2)cc1
inactive: 1 nM -0.49% | 8.33 nM -0.77% | 100 nM -0.33% | 833.33 nM -4.04% | 10000 nM -6.6%

Cc1ccccc1NC(=N)Nc1ccccc1C [ditolylguanidine]
inactive: 1 nM 1.39% | 8.33 nM 1.77% | 100 nM -1.06% | 833.33 nM -2.29% | 10000 nM -0.63%

CC=C1C(=O)C[C@H]2[C@@H]3CCC4=CC(=O)CC[C@]4(C)[C@H]3CC[C@]12C
inactive: 1 nM 0.03% | 8.33 nM -0.87% | 100 nM -1.56% | 833.33 nM -0.96% | 10000 nM 4.3%

CCCCN1[C@@H]2CC[C@H]1C[C@@H](OC(c1ccc(F)cc1)c1ccc(F)cc1)C2
inactive: 1 nM -4.04% | 8.33 nM 0.46% | 100 nM 3.9% | 833.33 nM 2.41%
active: 10000 nM 37%

Cc1nc2ccccc2c(-c2ccc3c4c(ccnc24)CCO3)c1[C@H](OC(C)(C)C)C(=O)O
inactive: 1 nM -1.93% | 8.33 nM -2.73% | 100 nM -4.38% | 833.33 nM -4.78% | 10000 nM -3.59%

CNC(=O)c1cccc(NC(=O)N2CCC(Oc3ccccc3Cl)CC2)c1
inactive: 1 nM 0.48% | 8.33 nM -3.23% | 100 nM -1.17% | 833.33 nM -2.36% | 10000 nM -3.23%

Cc1ccc2cc(-c3c(C)ccc(C(=O)c4c(-c5ccccc5)n(C)n(-c5ccccc5)c4=O)c3N)ccc2n1
inactive: 1 nM -0.74% | 8.33 nM -0.19% | 100 nM -0.14% | 833.33 nM 2.1%
active: 10000 nM 43.4%

Oc1ccc(C(O)CNCCCCCCNCC(O)c2ccc(O)c(O)c2)cc1O (stereo not given) [hexoprenaline]
inactive: 1 nM -3.2% | 8.33 nM 0.65% | 100 nM 2.27% | 833.33 nM -1.49% | 10000 nM -2.87%

CCc1c(O)cc(O)c(C(=O)c2ccc(OCCN3CCOCC3)c(OC)c2)c1CC(=O)N(CCOC)CCOC
inactive: 1 nM -1.17% | 8.33 nM -2.57% | 100 nM -1.95% | 833.33 nM -1.17% | 10000 nM 0.48%

CC(C)Oc1ccc(-c2nn([C@@H](C)c3oc4ccc(F)cc4c(=O)c3-c3cccc(F)c3)c3ncnc(N)c23)cc1F
inactive: 1 nM 1.54% | 8.33 nM 2.74% | 100 nM 0.14% | 833.33 nM 0.53% | 10000 nM -3.52%

c1cc2c3c(c1)c1c(n3CCNC2)CCCC1
inactive: 1 nM -1.27% | 8.33 nM -0.02% | 100 nM 0.6% | 833.33 nM 0.21% | 10000 nM -0.08%

C=CCc1ccc(O)c(-c2ccc(O)c(CC=C)c2)c1 [honokiol]
inactive: 1 nM 0.73% | 8.33 nM -0.89% | 100 nM -1.94% | 833.33 nM -0.06% | 10000 nM -0.26%

O=S(=O)(N[C@H](CO)C(C(F)(F)F)C(F)(F)F)c1ccc(Cl)s1 [begacestat]
inactive: 1 nM -4.03% | 8.33 nM -5.1% | 100 nM -1.3% | 833.33 nM -4.51% | 10000 nM -7.85%

O=C(N[C@@H]1CC[C@@H](c2cccc(F)c2F)CN(CC(F)(F)F)C1=O)N1CCC(n2c(=O)[nH]c3ncccc32)CC1 [telcagepant]
inactive: 1 nM 0.8% | 8.33 nM 6.42% | 100 nM 7.5% | 833.33 nM 2.53% | 10000 nM 5.63%

COc1cccc(C2(O)CCCCC2CN(C)C)c1 (stereo not given)
inactive: 1 nM 3.29% | 8.33 nM 6.35% | 100 nM 2.41% | 833.33 nM -2.01% | 10000 nM -5.31%

COc1cc(C(=O)N2CCOCC2)cc(OC)c1OC [trimetozine]
inactive: 1 nM 0.84% | 8.33 nM 0.93% | 100 nM 1.16% | 833.33 nM 4.1% | 10000 nM 2.28%

CC(=O)[C@H]1CC[C@H]2[C@@H]3CCC4=CC(=O)CC[C@]4(C)[C@H]3CC[C@]12C [progesterone]
inactive: 1 nM -0.08% | 8.33 nM 0.75% | 100 nM 2.72% | 833.33 nM 2.43% | 10000 nM 5.82%

Cc1cccc(Nc2ccncc2S(=O)(=O)NC(=O)NC(C)C)c1 [torasemide]
inactive: 1 nM -0.3% | 8.33 nM -0.37% | 100 nM -0.51% | 833.33 nM -1.03% | 10000 nM -1.02%

C#C[C@]1(O)CC[C@H]2[C@@H]3CCc4cc(OC5CCCC5)ccc4[C@H]3CC[C@@]21C [quinestrol]
active: 10000 nM 15.7%
inactive: 1 nM -2.85% | 8.33 nM -1.33% | 100 nM -0.65% | 833.33 nM 0.63%

CCCCCCCCCCCCCCCC[N+](C)(C)CCN(Cc1ccc(OC)cc1)c1ncccn1 [thonzonium]
inactive: 1 nM -1.08% | 8.33 nM -1.07% | 100 nM 3.19% | 833.33 nM -1.67% | 10000 nM -15.8%

O=C(NCCS(=O)(=O)c1ccc(C(F)(F)F)cn1)c1ccc(Cl)cc1
inactive: 1 nM 4.56% | 8.33 nM -1.99% | 100 nM 5.99% | 833.33 nM 1.04% | 10000 nM 1.56%

O=C(NCCCN1CCCCCC1)C(c1ccccc1)C1CCCCC1 (stereo not given)
inactive: 1 nM -0.49% | 8.33 nM 0.99% | 100 nM 0.31% | 833.33 nM -2.41% | 10000 nM -8.06%

CC(=O)O[C@H]1C(=O)[C@@]2(C)[C@H]([C@H](OC(=O)c3ccccc3)[C@]3(O)C[C@H](OC(=O)[C@H](O)[C@@H](NC(=O)c4ccccc4)c4ccccc4)C(C)=C1C3(C)C)[C@]1(OC(C)=O)CO[C@@H]1C[C@@H]2O [paclitaxel]
inactive: 1 nM -2.42% | 8.33 nM -0.27% | 100 nM -2.39% | 833.33 nM -4.55% | 10000 nM -2.64%

Cc1nc2ccccn2c(=O)c1CCN1CCC(C(=O)c2ccc(F)cc2)CC1 [pirenperone]
inactive: 1 nM 1.65% | 8.33 nM 1.73% | 100 nM -0.8% | 833.33 nM 1.4% | 10000 nM 0.69%

O=c1[nH]cnc2nc[nH]c12 [hypoxanthine]
inactive: 1 nM 4.22% | 8.33 nM 2.78% | 100 nM 1.76% | 833.33 nM 0.21% | 10000 nM 2.46%

CN1CCN(CCc2ccc(Cl)c(Cl)c2)CC1
inactive: 1 nM 0.05% | 8.33 nM 3.18% | 100 nM -0.38% | 833.33 nM 0.92% | 10000 nM -1.14%

CCS(=O)(=O)N1CCN(c2ccc(Nc3ncc(C(N)=O)c(NC4CC4)n3)cc2)CC1
inactive: 1 nM -1.63% | 8.33 nM -0.99% | 100 nM -2.24% | 833.33 nM 2.08% | 10000 nM -5.53%

CC(C)=CCC[C@](C)(O[C@@H]1O[C@H](CO)[C@@H](O)[C@H](O)[C@H]1O)[C@H]1CC[C@]2(C)[C@@H]1[C@H](O)C[C@@H]1[C@@]3(C)CC[C@H](O)C(C)(C)[C@@H]3CC[C@]12C [ginsenoside-C-K]
inactive: 1 nM 3.53% | 8.33 nM 3.09% | 100 nM 3.64% | 833.33 nM -0.21% | 10000 nM 2.52%

Nc1ncnc2c1c(-c1cccc(OCc3ccccc3)c1)cn2C1CC(CN2CCCC2)C1 (stereo in doubt)
inactive: 1 nM -0.48% | 8.33 nM 0.04% | 100 nM 1.98% | 833.33 nM 0.14%
active: 10000 nM 27.9%

C[C@@H]1C[C@H]2[C@@H]3C[C@H](F)C4=CC(=O)C=C[C@]4(C)[C@@]3(Cl)[C@@H](O)C[C@]2(C)[C@H]1C(=O)COC(=O)C(C)(C)C [clocortolone-pivalate]
inactive: 1 nM 0.49% | 8.33 nM 2.86% | 100 nM -2.33% | 833.33 nM 1.18% | 10000 nM -2.12%

CO/N=C(\C(=O)N[C@@H]1C(=O)N2C(C(=O)O)=C(CSC(=O)c3ccco3)CS[C@H]12)c1csc(N)n1
inactive: 1 nM -0.19% | 8.33 nM -0.66% | 100 nM -1.18% | 833.33 nM -0.09% | 10000 nM -0.18%

Nc1nnc(Sc2ncc([N+](=O)[O-])s2)s1
inactive: 1 nM 3.57% | 8.33 nM -1.18% | 100 nM -0.27% | 833.33 nM -2.43% | 10000 nM -20.9%
